Measurements from the supplement of paper PMC10338343.
± gives the standard deviation.

system: MILI (PIWIL2) piRISC loaded with L1MC piRNA (26 nt); experiment: pre-steady-state target cleavage rate (min^-1); guide: L1MC piRNA 5'p-UAACUAAAUACUAUGCAAGCUGUAGG; MIWI and MILI are mouse PIWI proteins and EfPiwi is from a freshwater sponge; tags in brackets are library labels; higher = faster piRNA-guided slicing of the target; conditions: auxiliary factor: 500 nM mouse GTSF1
Experimental: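 Cleave-'n-Seq: a library of target RNAs (target site embedded in constant flanks, ACAGCATTCCGCGTTAGTGATATCCG... 5' flank; DNA-blocked outside the site) at 0.1 nM was incubated with 1 nM active mouse MILI or MIWI piRISC (synthetic 5'-monophosphorylated piRNA guide) with or without 500 nM mouse GTSF1 at 33 °C for 1 min to 16 h. Uncleaved targets were sequenced and normalised to non-target controls, and the pooled three trials were fitted to a burst-and-steady-state model to give the pre-steady-state cleavage rate (min^-1; k3 is constrained to at most 1e-4). Sequence is the target site only; target names encode pairing extent (gX:gY) and contiguous / 1-mismatch / 2-mismatch / bulge geometry. Fits with R² ≤ 0 are excluded.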

Sequence | pre-steady-state target cleavage rate
UCCUGGAUGUCAUUGCAUAGUAUUUAGUUA | 0.0928 ± 0.015
UCCUGGAUGUCGAUGCAUAGUUUAUAGUUA | 0.00501 ± 0.0045
UCCUGGAUCACGUUGCAUAGUAUUUACAAA | 0.0591 ± 0.015
UCCUGGAUGAGCUUGCAUAGUAUUUGAGUUA | 0.307 ± 0.051
UCCUCCUACAGCAUGCAUAGUAUUUACUUA | 0.16 ± 0.022
UCCUGGAUGUCCUUGCAUAGUGAUUUAGUUA | 0.0104 ± 0.0052
UCCUGCUACAGCUUGCAUUGUAUUUACUUA | 0.12 ± 0.025
UCCUGGAUGUGCUUGCAUCGUAUUUAGUUA | 0.0778 ± 0.017
UCCUGGAUCAGCUUGCAUAGUGUUUAGUUA | 0.2 ± 0.018
UCCUCCUACACGAUGCAUAGUAUUUAGUAA | 0.194 ± 0.026
UCCUGGAACAGCUUGCAUAGUAUUUGGUUA | 0.221 ± 0.026
UCCUCCUACAGCUUGGAUAGUAUUUAGUUA | 0.294 ± 0.017
UCCUGGAACACCUUGCAUAGUAUUUUCAAA | 0.0441 ± 0.015
UCCUGGAUGUCGAUGCAUAGUAUUUAGUAUA | 0.0977 ± 0.016
UCCUGGAUCAGCUUGCAUAGUAAAUACAAA | 0.0497 ± 0.016
UCCUCCUACUCGUUGCAUAGUAUUUACAAA | 0.0372 ± 0.012
UCCUGGAUGUCCUUGCAUAGUAUAUUGUUA | 0.0329 ± 0.0079
UCCUGGAUGUCGUAGCAUAGUAUUUAGAUA | 0.0132 ± 0.0048
UCCUGGAUGUCGAUGCUUAGUAUUUAGUUA | 0.019 ± 0.0053
UCCUGGAUGUCCUUGCUUAGUAAUUAGUUA | 0.0235 ± 0.0061
UCCUGGAUCAGCUAGCAUAGUAUAUAGUUA | 0.22 ± 0.02
UCCUCCUACAGCUUGCAAAGUAUUUAGUUA | 0.167 ± 0.014

same assay, conditions: auxiliary factor: none (no GTSF1)

Sequence | pre-steady-state target cleavage rate
UCCUGGAUGUCAUUGCAUAGUAUUUAGUUA | 0.0087 ± 0.0027
UCCUGGAUGUCGAUGCAUAGUUUAUAGUUA | 0.00379 ± 0.0026
UCCUGGAUGAGCUUGCAUAGUAUUUGAGUUA | 0.00461 ± 0.0029
UCCUCCUACAGCAUGCAUAGUAUUUACUUA | 0.00307 ± 0.0026
UCCUGGAUGUCCUUGCAUAGUGAUUUAGUUA | 0.00503 ± 0.0028
UCCUGCUACAGCUUGCAUUGUAUUUACUUA | 0.00348 ± 0.0023
UCCUGGAUGUGCUUGCAUCGUAUUUAGUUA | 0.0103 ± 0.0028
UCCUGGAUCAGCUUGCAUAGUGUUUAGUUA | 0.00361 ± 0.003
UCCUCCUACACGAUGCAUAGUAUUUAGUAA | 0.00362 ± 0.0022
UCCUGGAACAGCUUGCAUAGUAUUUGGUUA | 0.00881 ± 0.0026
UCCUCCUACAGCUUGGAUAGUAUUUAGUUA | 0.0109 ± 0.003
UCCUGGAUGUCGAUGCAUAGUAUUUAGUAUA | 0.00504 ± 0.0027
UCCUGGAUGUCGAUGCUUAGUAUUUAGUUA | 0.00602 ± 0.0019
UCCUGGAUGUCCUUGCUUAGUAAUUAGUUA | 0.00598 ± 0.0019
UCCUGGAUCAGCUAGCAUAGUAUAUAGUUA | 0.00644 ± 0.0023
UCCUCCUACAGCUUGCAAAGUAUUUAGUUA | 0.00717 ± 0.0022
UCCUGGAUGUCGAACCAUUAGUAUUUAGUUA | < 0.0001
